Experimental data reported in PubChem BioAssay AID2330 (Broad Institute, 2010).
Hit rate of the full screen: of about 37,000 compounds, about 2,800 (7.6%) were called active. Not shown: some 1% with an inconclusive outcome. Cut-off read from the data, not from the text of the source: active = inhibition above about 80%; inconclusive = no clear call, values can overlap the other calls; inactive = below that. The entries come from a sample that favours actives as a whole.

Experiment: NOMO-1 AML cell viability reduction, primary screen, STK33 inhibitor project, CellTiter-Glo luminescence (AID 2330)
Settings: NOMO-1 AML viability, 72 h, hits give high values, concentration not given here
For `C[C@H]1CN([C@@H](C)CO)C(=O)c2cc(NC(=O)Cn3cnnn3)ccc2O[C@@H]1CN(C)S(=O)(=O)c1cccs1`, the inhibition was -7.03% (inactive).
With `C[C@H](CO)N1C[C@H](C)[C@@H](CN(C)S(C)(=O)=O)Oc2c(NC(=O)c3ccc(-c4nccs4)cc3)cccc2C1=O` the inhibition was 3.98% (inactive).
In the case of `Cc1ccc(NC(=O)COc2ccccc2C)c([N+](=O)[O-])c1`, the inhibition is reported as -19.4% (inactive).
For `C[C@@H]1CN([C@H](C)CO)C(=O)c2cccc(NC(=O)c3cnccn3)c2O[C@@H]1CN(C)Cc1ccc(C(=O)Nc2ccccc2N)cc1`, the inhibition was 126% (active).
With `CCn1c(SCC(=O)Nc2cc(Cl)ccc2OC)nnc1-c1ccc(Br)cc1` the inhibition was 25% (inactive).
For `CCOC(=O)c1c(CN2CCOCC2)nc2c3ccccc3ccn12`, the inhibition was -2.66% (inactive).
With `COc1cc([C@H]2OC[C@H]3[C@@H]2CO[C@@H]3c2cc(OC)c(O[C@@H]3O[C@H](CO)[C@@H](O)[C@H](O)[C@H]3O)c(OC)c2)cc(OC)c1O` the inhibition was -2.62% (inactive).
For `O=C1c2ccccc2S(=O)c2ccccc2S(=O)(=O)N1Cc1ccccc1` (stereo not drawn), the inhibition was 117% (active).
In the case of `O=C(Cn1cc(C(=O)C2CC2)c2ccccc21)Nc1ccccc1Cl`, the inhibition is reported as 3.17% (inactive).
For `C[C@@H]1CN([C@@H](C)CO)C(=O)c2cccc(NC(=O)CCCCCC(=O)Nc3ccccc3N)c2O[C@@H]1CN(C)CC1CCCCC1`, the inhibition was 125% (active).
In the case of `Cc1ccc(S(=O)(=O)Nc2ccc3c(c2)C(=O)N([C@@H](C)CO)C[C@H](C)[C@@H](CN(C)S(=O)(=O)c2ccc(C)cc2)O3)cc1`, the inhibition is reported as -8.16% (inactive).
For `O=C(CN1C(=O)c2ccccc2S1(=O)=O)Nc1ccc(F)c(F)c1`, the inhibition was 36.7% (inactive).
For `Cc1noc(C)c1NC(=O)Nc1cccc2c1O[C@@H](CN(C)CC1CCCCC1)[C@H](C)CN([C@@H](C)CO)C2=O`, the inhibition was -7.61% (inactive).
In the case of `C[C@H]1CN([C@@H](C)CO)C(=O)c2cccc(NC(=O)Nc3ccccc3)c2O[C@@H]1CN(C)S(C)(=O)=O`, the inhibition is reported as -0.709% (inactive).
In the case of `O=C(O)CCCC(=O)Nc1ccc(F)cc1`, the inhibition is reported as 13.9% (inactive).
With `O=C(Nc1ccc(OCc2ccccc2)cc1)OCC1CN(Cc2ccccc2)CCO1` (stereo not drawn) the inhibition was 113% (active).
For `C[C@@H]1CN([C@H](C)CO)C(=O)c2cc(NC(=O)Nc3ccc4c(c3)OCO4)ccc2O[C@H]1CN(C)Cc1ccc(-c2ccccc2)cc1`, the inhibition was 113% (active).
For `Cc1ccc(S(=O)(=O)N(C)C[C@@H]2Oc3ccc(NC(=O)Cc4ccccc4)cc3CC(=O)N([C@H](C)CO)C[C@H]2C)cc1`, the inhibition was 53.4% (inactive).
With `Cc1nnc(SCc2ccc(C(=O)c3ccc(Cl)cc3)o2)n1-c1ccccc1` the inhibition was -16.2% (inactive).
With `NC(CC(=O)Nc1ccc(Cl)cc1)C(=O)O` (stereo not drawn) the inhibition was 16.1% (inactive).
With `C[C@@H]1CN([C@H](C)CO)C(=O)c2cccc(NC(=O)CCCCCC(=O)Nc3ccccc3N)c2O[C@H]1CN(C)CC1CCCCC1` the inhibition was 139% (active).
With `COc1ccc(OC(C)C(=O)Nc2ccc(OC)c(OC)c2)cc1` (stereo not drawn) the inhibition was -22% (inactive).
For `C[C@H]1CN([C@@H](C)CO)C(=O)Cc2cc(NC(=O)C3CC3)ccc2O[C@@H]1CN(C)C(=O)NC1CCCCC1`, the inhibition was -0.0688% (inactive).
